This test in a line: qHTS Multiplex Assay to Identify Dual Action Probes in a Cell Model of Huntington: Cytotoxicity in HTT Striatal Cells. The note with it: STHdhQ111/111 striatal cells, serum-free, ATP luminescence, 24 h. The source says:
NIH Chemical Genomics Center [NCGC] NIH Molecular Libraries Probe Production centers Network [MLPCN] MLPCN Grant: MH084839-01A1 Assay Submitter (PI): Wei Zheng NCGC Assay Overview: Huntington's disease is a neurodegenerative disorder caused by a trinucleotide repeat expansion in Exon 1 of the Huntingtin gene. The CAG trinucleotide encodes glutamine and polyglutamine expansions cause cell death in selective areas of the brain. Huntington polyglutamine repeats have the tendency to form aggregates which are observable in later stages of the disease. The exact nature of the aggregates, whether toxic, protective, or insignificant, is unclear. A stable PC12 cell line containing a gene fusion of Exon 1 of the Huntingtin gene linked to GFP under the control of the inducible ecdysone promoter were used as the cell-based model of Huntington Disease for high throughput screening. Exon 1 of the Huntingtin gene contained an expansion of 103 polyglutamines (Q103) which, when expressed, caused cell death and distinct, bright GFP aggregates. The amount of cell death and the size and intensity of GFP aggregates increased over time and induction level. The cell death were quantified with a measurement of ATP content in the cells. A maximal 40-50% of cell death was observed when the Huntington gene was induced in this cell line. We optimized this assay in a homogeneous 1536 well format. A quantitative high throughput screen (qHTS) was conducted on the PC12 cells which were induced to express the toxic fusion construct. Small molecules which prevented cell death were identified by using a luminescent ATP quantification method (Perkin Elmer's ATPlite). This assay examines influence on cytotoxicity induced by serum deprivation in normal and Huntington striatal cells.
Freshlay passaged STHdhQ7/7 cells and mutant STHdhQ111/111 Huntington striatal cells were plated at a density of 20,000 cells/well in complete media and allowed to recover overnight at 33C. The next day, media was replaced with serum containing media or serum free media containing the compound. After 24 hours of incubation at 33 C, cells were assayed for ATP content using the Cell Titer-GLO ATP assay from Promega (cat # G7571). ATP/Toxicity Assay in Serum Free Media (SFM) (96 well plate format) 1. Plate 20,000 cells/well and incubate the cells in complete (w/serum) media overnight 2. Remove media, wash twice with PBS and add the SFM w/ or w/o the compound 3. Incubate at 33C; cells can be incubated at 39C for a more dramatic effect 4. ATP measurements after […] treatment, per kit protocol
On the technique in general: Quantitative high-throughput screening tests each substance at several concentrations.

The record followed here is PubChem BioAssay AID2713 (National Center for Advancing Translational Sciences (NCATS), 2010).

Where “and” joins values, the source holds several entries; their conditions need not be identical. Identical values can stand only once. Inconclusive results are not listed. Calls of active or inactive are those of the source.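 How the source made its calls: active means compounds raising survival of Huntington mutant striatal cells while barely changing normal control cells; inconclusive means compounds that make cell death worse; inactive means the rest.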

For `Cn1nnnc1Sc1ncnc2scc(-c3ccccc3)c12`, the viability change (measured here: Q7/7 cells, at 30 µM) was 33% and 26%; the viability change (measured here: Q7/7 cells, at 60 µM) was 21% and 15%; the viability change (measured here: Q111/111 cells, at 60 µM) is 191% and 196%; the viability change (at 30 µM) was 231% (active) and 240% (active); the viability change (measured here: Q7/7 cells, FBS, at 30 µM) is 9% and 8%; the viability change (measured here: Q7/7 cells, FBS, at 60 µM) is 7% and 5%. For the same compound, the viability change is, setting by setting: (measured here: Q111/111 cells, FBS, at 30 µM) 18% and 16%; (measured here: Q111/111 cells, FBS, at 60 µM) 9% and 8%.
